Data published in PubChem BioAssay (Tox21).
Values joined by “and” are separate entries in the source; they are usually repeats but may differ in a detail not shown here. Identical values can stand only once. Inconclusive results are not listed. A call without a number means that no potency is given here. Some structures have more than one record in an assay (separate samples or runs), and their calls can disagree. Active and inactive are the calls of the source. Unless noted, calls come from the whole dose curve; as a rule, active = well fitted curve in the direction sought with a large enough effect in the repeat runs; inconclusive = weak or mixed curves; inactive = no such curve, though single readings can be large; an effect the other way counts as inactive or inconclusive.

Legend:
[1] = qHTS RealTime-Glo MT Cell Viability Assay in HEK293 cells - 0 hour (AID 1224880); note: top concentration of the series differs between compounds; nearly all actives have a fitted effect of over 45% in size
Method in brief: (§1)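 Luminescence readout at each listed time point; HEK293, 600 cells/well, RealTime-Glo MT reagent added with cells; compounds pinned (23 nL in DMSO) after 5 h at 37 C; continuous culture at 37 C.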

[2] = A CellTox Green Cytotoxicity Assay to monitor cytotoxicity in HEK293 cells - 32 hour (AID 1224881); note: nearly all actives have a fitted effect of over 40% in size; note: potency is the fitted concentration of half-maximal effect
Method in brief: (§2)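 Read-out: fluorescence of a cell-impermeant cyanine dye staining DNA of dead cells, proportional to cytotoxicity. HEK293, 600 cells/well with reagent, compound (23 nL DMSO) added after 5 h; reads at 0, 8, 16, 24, 32, 40 h.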

[3] = A CellTox Green Cytotoxicity Assay to monitor cytotoxicity in HepG2 cells - 0 hour (AID 1224882); note: nearly all actives have a fitted effect of over 35% in size
Method in brief: (§3)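 HepG2, 600 cells/well premixed w/ CellTox Green; 5 h settle, 37 C/5% CO2; pintool cpd add (DMSO); 37 C, 40 h; fluorescence read at 0, 8, 16, 24, 32, 40 h.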

[4] = A CellTox Green Cytotoxicity Assay to monitor cytotoxicity in HepG2 cells - 32 hour (AID 1224883); note: nearly all actives have a fitted effect of over 50% in size; note: potency is the fitted concentration of half-maximal effect
Method in brief: as §3

[5] = A CellTox Green Cytotoxicity Assay to monitor cytotoxicity in HEK293 cells - 8 hour (AID 1224884); note: nearly all actives have a fitted effect of over 35% in size; note: potency is the fitted concentration of half-maximal effect
Method in brief: as §2

[6] = qHTS RealTime-Glo MT Cell Viability Assay in HepG2 cells - 16 hour (AID 1224885); note: nearly all actives have a fitted effect of over 50% in size
Method in brief: (§4)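 Cells + NanoLuc/prosubstrate dispensed (600 cells/well) → 5 h at 37 C/5% CO2 → compounds in DMSO transferred → 40 h incubation at 37 C, luminescence read at 0, 8, 16, 24, 32, 40 h.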

[7] = qHTS RealTime-Glo MT Cell Viability Assay in HEK293 cells - 8 hour (AID 1224887); note: nearly all actives have a fitted effect of over 50% in size; note: potency is the fitted concentration of half-maximal effect
Method in brief: as §1

[8] = A CellTox Green Cytotoxicity Assay to monitor cytotoxicity in HEK293 cells - 16 hour (AID 1224888); note: nearly all actives have a fitted effect of over 35% in size; note: potency is the fitted concentration of half-maximal effect
Method in brief: as §2

[9] = qHTS RealTime-Glo MT Cell Viability Assay in HepG2 cells - 0 hour (AID 1224889); note: nearly all actives have a fitted effect of over 50% in size
Method in brief: as §4

[10] = A CellTox Green Cytotoxicity Assay to monitor cytotoxicity in HepG2 cells - 8 hour (AID 1224890); note: nearly all actives have a fitted effect of over 45% in size
Method in brief: as §3

[11] = qHTS assay to identify small molecule antagonists of the estrogen receptor alpha (ER-alpha) signaling pathway using the BG1 cell line in the presence of 0.1 nM 17-beta-estradiol - cell viability counter screen (AID 1259241); note: nearly all actives have a fitted effect of over 40% in size
Method in brief: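 Live-cell protease activity (CellTiter-Fluor fluorescence, 30 min) was read in the same wells after VM7Luc4E2 cells had been exposed to compounds with 0.1 nM 17beta-estradiol for 22 hr at 37C.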

[12] = qHTS assay to identify small molecule antagonists of the androgen receptor (AR) signaling pathway using the MDA cell line in the presence of 0.5 nM R1881 - cell viability counter screen (AID 1259242); note: nearly all actives have a fitted effect of over 45% in size; note: potency is the fitted concentration of half-maximal effect
Method in brief: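 Live-cell protease fluorescence, CellTiter-Fluor, 30 min at 37C. Cells: MDA-kb2, 3,000/well, preincubated 5 hr. Compounds plus 0.5 nM R1881 final, 16 hr, 37C, 0% CO2.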

[13] = target: Estrogen receptor (Homo sapiens) (UniProt P03372); experiment: qHTS assay to identify small molecule antagonists of the estrogen receptor alpha (ER-alpha) signaling pathway using the BG1 cell line in the presence of 0.1 nM 17-beta-estradiol (AID 1259244); note: nearly all actives have a fitted effect of over 50% in size; note: potency is the fitted concentration of half-maximal effect
Chain of Estrogen receptor (Homo sapiens) (P03372 whole entry, looked up): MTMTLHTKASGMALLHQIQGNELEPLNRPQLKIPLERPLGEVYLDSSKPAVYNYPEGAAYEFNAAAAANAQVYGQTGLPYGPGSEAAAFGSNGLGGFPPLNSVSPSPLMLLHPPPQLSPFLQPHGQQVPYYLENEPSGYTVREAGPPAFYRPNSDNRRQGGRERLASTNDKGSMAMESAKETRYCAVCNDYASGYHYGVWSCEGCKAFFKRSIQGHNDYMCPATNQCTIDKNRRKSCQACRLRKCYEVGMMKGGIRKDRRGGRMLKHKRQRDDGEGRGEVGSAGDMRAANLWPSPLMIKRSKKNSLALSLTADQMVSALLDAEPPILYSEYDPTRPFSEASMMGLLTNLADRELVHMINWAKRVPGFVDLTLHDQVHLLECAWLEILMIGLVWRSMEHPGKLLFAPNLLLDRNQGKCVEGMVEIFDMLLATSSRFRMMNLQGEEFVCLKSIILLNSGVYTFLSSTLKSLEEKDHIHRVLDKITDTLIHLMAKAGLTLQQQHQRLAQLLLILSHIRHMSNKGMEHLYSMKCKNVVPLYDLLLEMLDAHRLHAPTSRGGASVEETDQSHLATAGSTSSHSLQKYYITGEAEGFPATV
Method in brief: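 Luminescence after ONE-Glo (30 min, room temperature) measured ERE-luciferase activity in VM7Luc4E2 cells treated 22 h with compound and 0.1 nM final 17beta-estradiol as stimulator.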

[14] = qHTS assay to identify small molecule HDAC inhibitors (AID 1259364); note: potency is the fitted concentration of half-maximal effect;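 note: wild-type HCT-116 cells with endogenous class I/II HDAC activity; nearly all actives have a fitted effect of over 45% in size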
Method in brief: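 HCT-116 (wild type), 1,500 cells/well, overnight; compound 2 hr 37C 5% CO2; HDAC-Glo I/II reagent 30 min RT; luminescence readout.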

[15] = qHTS assay to identify small molecule HDAC inhibitors - cell viability counter screen (AID 1259365)
Method in brief: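 HCT-116 (wild type), 1,500 cells/well, overnight 37C/5% CO2; compound in DMSO 2hr; CellTiter-Glo 30min RT; luminescence read.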

[16] = qHTS assay to identify small molecule agonists of the sonic hedgehog signaling (Shh) pathway - cell viability counter screen (AID 1259366); note: nearly all actives have a fitted effect of over 50% in size; note: potency is the fitted concentration of half-maximal effect
Method in brief: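 CellTiter-Fluor fluorescence read-out, 1 hr at 37C, added after 23hr compound exposure. Cells: 3T3 Gli1-Luc, an NIH/3T3 clone with stably integrated Gli1-Luc reporter, plated 4hr before compound.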

[17] = qHTS RealTime-Glo MT Cell Viability Assay in HEK293 cells - 24 hour (AID 1224886); note: nearly all actives have a fitted effect of over 50% in size; note: potency is the fitted concentration of half-maximal effect
Method in brief: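 Tox21 10K qHTS, HEK293, 600 cells/well, RealTime-Glo reagent co-dispensed with cells; 5 h preincubation, compound by pintool, 37 C, luminescence at 0–40 h.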

[18] = qHTS assay to identify small molecule antagonists of the sonic hedgehog signaling (Shh) pathway - cell viability counter screen (AID 1259367); note: nearly all actives have a fitted effect of over 55% in size; note: potency is the fitted concentration of half-maximal effect
Method in brief: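 Fluorescence read-out (CellTiter-Fluor, 1 hr at 37C) taken after 23 hr compound treatment of 3T3 Gli1-Luc cells stimulated with conditioned medium. Cells were seeded at 2,000 per well and pre-incubated 4 hr.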

[19] = qHTS assay to identify small molecule phospholipidosis (PLD) inducers (AID 1259344; active = well fitted curve in the direction sought with a large enough effect; an effect the other way counts as inactive or inconclusive)
Method in brief: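 Read-out is LipidTOX Red fluorescence (ex 595/em 615) imaged in HepG2 cells after 24 h compound exposure at 37 C, with Hoechst nuclear counterstain (ex 352/em 461) allowing per-cell normalisation.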

[20] = target: Androgen receptor (Homo sapiens) (UniProt P10275); experiment: qHTS assay to identify small molecule antagonists of the androgen receptor (AR) signaling pathway using the MDA cell line in the presence of 0.5 nM R1881 (AID 1259243)
Chain of Androgen receptor (Homo sapiens) (P10275 whole entry, looked up): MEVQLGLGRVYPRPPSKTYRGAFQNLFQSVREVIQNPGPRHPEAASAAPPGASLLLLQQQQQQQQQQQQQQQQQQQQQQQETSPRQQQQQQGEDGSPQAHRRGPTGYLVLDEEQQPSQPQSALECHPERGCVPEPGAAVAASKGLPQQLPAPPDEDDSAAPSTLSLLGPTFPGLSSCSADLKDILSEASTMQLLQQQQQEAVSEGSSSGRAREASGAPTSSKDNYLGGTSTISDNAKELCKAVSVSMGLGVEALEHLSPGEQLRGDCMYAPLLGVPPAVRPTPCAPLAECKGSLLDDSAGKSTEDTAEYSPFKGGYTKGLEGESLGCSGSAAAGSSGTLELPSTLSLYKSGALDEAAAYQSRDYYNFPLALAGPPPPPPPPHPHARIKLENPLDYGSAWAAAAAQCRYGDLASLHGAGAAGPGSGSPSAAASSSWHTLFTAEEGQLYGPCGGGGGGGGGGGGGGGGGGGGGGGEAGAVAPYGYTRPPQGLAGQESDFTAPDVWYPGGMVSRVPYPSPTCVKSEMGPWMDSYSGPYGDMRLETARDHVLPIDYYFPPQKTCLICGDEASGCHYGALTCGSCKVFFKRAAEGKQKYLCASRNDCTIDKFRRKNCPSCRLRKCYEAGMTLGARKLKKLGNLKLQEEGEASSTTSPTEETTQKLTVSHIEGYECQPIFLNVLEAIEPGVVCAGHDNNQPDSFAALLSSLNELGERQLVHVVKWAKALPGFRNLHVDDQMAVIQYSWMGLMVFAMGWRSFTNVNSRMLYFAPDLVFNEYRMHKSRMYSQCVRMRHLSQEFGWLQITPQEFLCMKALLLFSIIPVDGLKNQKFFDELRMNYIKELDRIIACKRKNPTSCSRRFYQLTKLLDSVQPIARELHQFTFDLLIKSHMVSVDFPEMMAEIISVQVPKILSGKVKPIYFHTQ
Method in brief: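 MDA-kb2, MMTV-luc (AR/GR elements); 3,000 cells/well; cpd + 0.5 nM R1881 final; 16 hr 37C, 0% CO2; ONE-Glo 30 min RT; luminescence.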

| Structure (SMILES) | Potency [1] | Potency [2] | Potency [3] | Potency [4] | Potency [5] | Potency [6] | Potency [7] | Potency [8] | Potency [9] | Potency [10] | Potency [11] | Potency [12] | Potency [13] | Potency [14] | Potency [15] | Potency [16] | Potency [17] | Potency [18] | outcome [19] | Potency [20] |
| --- | --- | --- | --- | --- | --- | --- | --- | --- | --- | --- | --- | --- | --- | --- | --- | --- | --- | --- | --- | --- |
| CCOP(=S)(OCC)Oc1cc(Cl)c(Br)cc1Cl | inactive | inactive | inactive | inactive | inactive | inactive | inactive | inactive | inactive | inactive | inactive | inactive | inactive | inactive | inactive | inactive |  |  |  |  |
| COc1c(C(C)(C)C)cc([N+](=O)[O-])c(C)c1[N+](=O)[O-] | inactive | inactive | inactive | inactive | inactive | inactive | inactive | inactive | inactive |  | inactive |  | inactive | inactive | inactive | inactive | inactive | inactive |  |  |
| CCCC(=O)Cl | inactive | inactive | inactive | inactive | inactive | inactive | inactive |  | inactive | inactive | inactive | inactive |  | inactive | inactive | inactive | inactive |  |  |  |
| CCOC(=O)[C@]1(c2ccccc2)Oc2ccccc2[C@@H]1N | inactive | inactive | inactive | inactive | inactive | inactive | inactive | inactive | inactive | inactive | inactive | inactive |  | inactive | inactive | inactive |  | inactive |  |  |
| O=[N+]([O-])c1cc(C(F)(F)F)cc([N+](=O)[O-])c1Cl | inactive | inactive | inactive | inactive | inactive | inactive | 43.8 µM (active) | inactive | inactive | inactive | inactive | inactive | inactive | inactive | inactive | 30.8 µM (active) |  | 24.4 µM (active) |  |  |
| O=C(Nc1ccccc1)Nc1cnns1 | inactive | inactive | inactive | inactive | inactive | inactive |  | inactive | inactive |  |  | inactive |  | 30.6 µM (active) | inactive | inactive | 24.5 µM (active) | inactive |  |  |
| CC(=O)c1cc2c(cc1C)C(C)(C)C(C)CC2(C)C (configuration not stated) | inactive | 19.5 µM (active) | inactive | 38.9 µM (active) |  | inactive |  | 19.5 µM (active) | inactive |  |  | inactive |  | inactive | inactive | inactive |  | inactive |  |  |
| COCC(C)N(C(=O)CCl)c1c(C)csc1C (configuration not stated) | inactive | inactive | inactive |  | inactive | inactive | inactive | inactive | inactive | inactive |  | inactive | inactive | inactive | inactive | inactive | inactive |  | inactive |  |
| C(=NC1CCCCC1)=NC1CCCCC1 | inactive | 19.6 µM (active) and 24.5 µM (active) | inactive | 11 µM (active) and 12.3 µM (active) | inactive |  |  |  | inactive |  |  | 8.69 µM (active) | 43.3 µM (active) | inactive | inactive | inactive | 19.6 µM (active) and 19.5 µM (active) | inactive |  |  |
| O=C(O)C1(c2ccc3c(c2)OC[C@H](Cc2ccc(-c4ccccc4)cc2)[C@H]3O)CCCC1 | inactive | 34.7 µM (active) | inactive | 43.6 µM (active) | 19.5 µM (active) | inactive |  |  | inactive | inactive | inactive | inactive |  | inactive | inactive | inactive |  | inactive |  |  |
| CN1[C@@H]2CC[C@H]1CC(OC(=O)c1cc(Cl)cc(Cl)c1)C2 (some centres not stated) | inactive | inactive | inactive | 23.9 µM (active) | inactive |  | inactive | inactive | inactive |  | inactive |  | inactive | inactive | inactive |  |  |  |  |  |
| CCCCOC(=O)c1ccccc1C(=O)OCc1ccccc1 | inactive | inactive | inactive | inactive | inactive | inactive |  | inactive | inactive |  | inactive | inactive |  | inactive and 17.2 µM (active) | inactive | inactive |  | inactive and 48.6 µM (active) |  |  |
| BrCC(Br)C1CCC(Br)C(Br)C1 (configuration not stated) | inactive | inactive | inactive | inactive | inactive | inactive |  | inactive | inactive | inactive | inactive | inactive |  | inactive | inactive | inactive |  | inactive |  |  |
| c1cc2ccc3cccc4ccc(c1)c2c34 | inactive | inactive | inactive |  | inactive | inactive | inactive | inactive | inactive |  |  | inactive | inactive | inactive | inactive | inactive | inactive | inactive | inactive | 16.1 µM (active) |
| O=C(NC(=O)c1c(F)cccc1F)Nc1cc(Cl)c(Oc2ncc(C(F)(F)F)cc2Cl)c(Cl)c1 | inactive | inactive | inactive | inactive | inactive |  | inactive | inactive | inactive |  | inactive | inactive | 29.3 µM (active) | inactive | inactive | inactive |  | inactive |  | 26.1 µM (active) |
| N#Cc1cc(I)c(O)c(I)c1 | inactive | inactive | inactive | inactive | inactive | inactive | inactive | inactive | inactive | inactive |  |  |  | inactive | inactive |  |  | inactive |  | 54.5 µM (active) |
